# Test results reported in PubChem BioAssay (EPA / NIEHS).
# Results filed as inconclusive are left out. The source made the active and inactive calls. The calls were made as follows: active = hit-call score of the fitted dose curve at least 0.9, where 1 is the maximum; inconclusive = response in the unintended direction; inactive = score below 0.9.
# Key:
# [1] = STM_H9_NormalizedViability: Cytotoxicity Assessment at 120 hours in the Stemina devTOX quickPredict H9 human embryonic stem cell (hESC)-based Assay (AID 2283784)
# In short: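 Pluripotent H9 hESCs were exposed, with chemical and media replaced every 24 h. Viability was read by CellTiter-Fluor fluorescence, background-corrected and normalized to the 0.1% DMSO neutral control per plate. Loss of signal was fitted.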
# [2] = biological target: AR (gene 367) (UniProt P10275); assay: ACEA_AR_antagonist_80hr: ACEA Biosciences xCELLigence Real-Time Cell Analysis on Androgen Receptor Antagonism for Proliferation (AID 2283787);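 also: 22Rv1 human prostate cancer cells with growth followed by electrical impedance; hits lower the impedance growth signal relative to DMSO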
# Chain of AR (gene 367) (P10275 whole entry, looked up): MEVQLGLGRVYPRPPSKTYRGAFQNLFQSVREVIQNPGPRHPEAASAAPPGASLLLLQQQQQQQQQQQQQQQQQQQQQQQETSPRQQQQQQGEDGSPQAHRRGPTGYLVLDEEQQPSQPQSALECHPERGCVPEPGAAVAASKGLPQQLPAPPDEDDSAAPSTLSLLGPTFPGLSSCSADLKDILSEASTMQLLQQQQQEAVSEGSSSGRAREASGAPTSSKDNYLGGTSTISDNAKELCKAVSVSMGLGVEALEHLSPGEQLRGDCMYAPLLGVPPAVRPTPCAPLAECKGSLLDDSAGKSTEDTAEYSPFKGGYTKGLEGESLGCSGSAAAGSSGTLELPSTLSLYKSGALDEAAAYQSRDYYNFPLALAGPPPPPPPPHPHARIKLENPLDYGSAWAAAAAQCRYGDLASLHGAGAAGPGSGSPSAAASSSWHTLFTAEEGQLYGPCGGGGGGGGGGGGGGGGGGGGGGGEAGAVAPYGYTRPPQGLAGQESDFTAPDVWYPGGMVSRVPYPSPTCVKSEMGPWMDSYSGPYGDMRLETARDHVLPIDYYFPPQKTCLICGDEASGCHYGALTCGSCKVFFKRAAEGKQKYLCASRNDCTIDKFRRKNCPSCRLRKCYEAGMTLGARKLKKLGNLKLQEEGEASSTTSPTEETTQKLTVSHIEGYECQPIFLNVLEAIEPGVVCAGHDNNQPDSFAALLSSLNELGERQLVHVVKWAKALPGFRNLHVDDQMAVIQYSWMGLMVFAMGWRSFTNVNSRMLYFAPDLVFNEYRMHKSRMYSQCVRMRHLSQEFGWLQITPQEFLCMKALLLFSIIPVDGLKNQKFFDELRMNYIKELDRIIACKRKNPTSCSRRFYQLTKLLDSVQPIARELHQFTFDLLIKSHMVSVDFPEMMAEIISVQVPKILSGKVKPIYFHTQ
# In short: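 22Rv1 cells in assay medium, growth tracked by electrical impedance; compounds eight-point 1:4 dilutions from 100 uM final, duplicate plates. Endpoint at 80 h; loss of signal versus DMSO.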
# [3] = system: turtle Androgen Receptor (AR), gene 101947425; assay: ATG_trAR_XSP1: Attagene TRANS-FACTORIAL Multi-Species (XSP1) HepG2 Assay for turtle Androgen Receptor (AR) (AID 2283786)
# In short: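 HepG2 cells transiently transfected with a turtle AR–GAL4 chimera and GAL4-UAS reporter, co-treated with 3 nM 6-alpha-fluorotestosterone for partial stimulation. Reporter mRNA is quantified at 24 h by RT-PCR and capillary electrophoresis, gain-of-signal versus DMSO.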
# [4] = biological target: GAL4 Transcription Factor (Internal Marker), GAL4 (gene 855828) (UniProt P04386); assay: ATG_GAL4_XSP1: Attagene TRANS-FACTORIAL Multi-Species (XSP1) HepG2 Assay for GAL4 Transcription Factor (Internal Marker) (AID 2283789)
# Chain of GAL4 Transcription Factor (Internal Marker), GAL4 (gene 855828) (P04386 whole entry, looked up, the tested form may be a part): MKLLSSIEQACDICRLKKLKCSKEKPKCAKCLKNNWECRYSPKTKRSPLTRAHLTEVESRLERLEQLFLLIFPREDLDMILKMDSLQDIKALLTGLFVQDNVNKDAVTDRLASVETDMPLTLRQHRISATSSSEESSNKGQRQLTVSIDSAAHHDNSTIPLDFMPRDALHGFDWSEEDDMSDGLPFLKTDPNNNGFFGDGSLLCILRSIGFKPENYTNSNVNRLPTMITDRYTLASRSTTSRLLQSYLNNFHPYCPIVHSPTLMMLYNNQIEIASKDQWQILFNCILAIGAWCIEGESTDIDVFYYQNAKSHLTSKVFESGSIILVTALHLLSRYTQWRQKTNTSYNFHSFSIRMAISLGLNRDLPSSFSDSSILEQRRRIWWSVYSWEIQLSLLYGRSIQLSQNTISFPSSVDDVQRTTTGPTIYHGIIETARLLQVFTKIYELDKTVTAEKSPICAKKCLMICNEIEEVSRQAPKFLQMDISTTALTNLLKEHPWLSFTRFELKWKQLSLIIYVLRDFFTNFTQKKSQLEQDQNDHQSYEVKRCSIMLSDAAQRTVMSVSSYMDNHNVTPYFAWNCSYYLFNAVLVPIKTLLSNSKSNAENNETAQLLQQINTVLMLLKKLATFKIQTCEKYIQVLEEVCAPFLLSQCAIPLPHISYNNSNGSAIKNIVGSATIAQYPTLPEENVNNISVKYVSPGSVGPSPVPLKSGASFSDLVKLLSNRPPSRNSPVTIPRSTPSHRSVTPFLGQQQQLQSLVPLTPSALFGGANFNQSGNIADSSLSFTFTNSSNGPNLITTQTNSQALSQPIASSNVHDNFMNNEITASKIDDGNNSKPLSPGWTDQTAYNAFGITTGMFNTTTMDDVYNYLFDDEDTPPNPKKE
# In short: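 HepG2 cells transiently transfected with multiplexed GAL4-UAS reporter units were exposed for 24 h with 3 nM 6-alpha-fluorotestosterone present. Reporter mRNA was quantified by RT-PCR, FAM labelling, HpaI digestion and capillary electrophoresis; background-control readout, gain-of-signal versus DMSO.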
# [5] = ATG_M_19_XSP1: Attagene TRANS-FACTORIAL Multi-Species (XSP1) HepG2 Assay for M19 Transcription Factor (Internal Marker) (AID 2283798)
# In short: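 HepG2 cells transiently transfected with multiplexed GAL4-UAS reporter units, dosed 24 h with 3 nM 6-alpha-fluorotestosterone present for partial AR stimulation. Reporter mRNA measured by RT-PCR with capillary electrophoresis; gain-of-signal fitted relative to DMSO.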
# [6] = system: zebrafish Peroxisome Proliferator-activated Receptor gamma (PPARg), gene 557037; assay: ATG_zfPPARg_XSP1: Attagene TRANS-FACTORIAL Multi-Species (XSP1) HepG2 Assay for zebrafish Peroxisome Proliferator-activated Receptor gamma (PPARg) (AID 2283801)
# In short: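 HepG2 cells transiently transfected with GAL4-UAS reporter units including a zebrafish PPARg–GAL4 chimera, dosed 24 h with 3 nM 6-alpha-fluorotestosterone present. Reporter mRNA quantified by RT-PCR, FAM labelling, HpaI digestion and capillary electrophoresis; induction versus DMSO.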
# [7] = biological target: Nuclear receptor subfamily 1 group I member 2 (Mus musculus) (UniProt O54915); assay: ATG_mPXR_XSP1: Attagene TRANS-FACTORIAL Multi-Species (XSP1) HepG2 Assay for mouse Pregnane X Receptor (PXR) (AID 2283803)
# Chain of Nuclear receptor subfamily 1 group I member 2 (Mus musculus) (O54915 whole entry, looked up, the tested form may be a part): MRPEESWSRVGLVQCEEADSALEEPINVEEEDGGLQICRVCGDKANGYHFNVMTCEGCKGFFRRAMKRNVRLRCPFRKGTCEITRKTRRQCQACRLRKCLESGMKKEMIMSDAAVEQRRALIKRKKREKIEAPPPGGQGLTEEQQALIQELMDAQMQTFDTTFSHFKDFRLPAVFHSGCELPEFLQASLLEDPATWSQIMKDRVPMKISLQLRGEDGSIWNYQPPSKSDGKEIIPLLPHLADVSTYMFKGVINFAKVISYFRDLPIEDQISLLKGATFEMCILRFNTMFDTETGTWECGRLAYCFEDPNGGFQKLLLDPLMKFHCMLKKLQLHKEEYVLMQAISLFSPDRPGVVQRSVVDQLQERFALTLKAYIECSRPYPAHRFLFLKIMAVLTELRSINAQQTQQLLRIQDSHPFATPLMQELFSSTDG
# In short: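 Transiently transfected HepG2 cells expressing a receptor-Gal4 chimera drive a GAL4-UAS reporter; 3 nM 6-alpha-fluorotestosterone included. Reporter mRNA read 24 h post-dose by RT-PCR and capillary electrophoresis; gain of signal relative to DMSO.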
# [8] = biological target: frog Thyroid hormone Receptor alpha (TRa), thra-a (gene 397942) (UniProt P15204); assay: ATG_frTRa_XSP1: Attagene TRANS-FACTORIAL Multi-Species (XSP1) HepG2 Assay for frog Thyroid hormone Receptor alpha (TRa) (AID 2283804)
# Chain of frog Thyroid hormone Receptor alpha (TRa), thra-a (gene 397942) (P15204 whole entry, looked up, the tested form may be a part): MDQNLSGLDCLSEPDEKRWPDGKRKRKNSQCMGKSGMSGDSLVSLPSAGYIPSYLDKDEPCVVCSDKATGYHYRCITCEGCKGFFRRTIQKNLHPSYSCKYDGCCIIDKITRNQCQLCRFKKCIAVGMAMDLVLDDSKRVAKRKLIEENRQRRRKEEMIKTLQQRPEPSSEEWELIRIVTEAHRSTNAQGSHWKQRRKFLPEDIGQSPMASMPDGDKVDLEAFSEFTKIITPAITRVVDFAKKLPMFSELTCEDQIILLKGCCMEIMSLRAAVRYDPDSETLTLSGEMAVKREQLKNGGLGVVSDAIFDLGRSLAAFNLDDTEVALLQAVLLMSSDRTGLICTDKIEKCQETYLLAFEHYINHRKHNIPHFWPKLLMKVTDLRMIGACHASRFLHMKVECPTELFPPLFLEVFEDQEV
# In short: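 HepG2 cells transiently transfected with frog TRa-GAL4 chimeric reporter units, dosed 24 hr with 3 nM 6-alpha-fluorotestosterone present; reporter mRNA quantified by RT-PCR, fluorescent labelling and capillary electrophoresis, gain of signal versus DMSO.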
# [9] = system: turtle Thyroid Hormone Receptor, alpha (TRa), gene 101949057; assay: ATG_trTRa_XSP1: Attagene TRANS-FACTORIAL Multi-Species (XSP1) HepG2 Assay for turtle Thyroid Hormone Receptor, alpha (TRa) (AID 2283806)
# In short: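 HepG2 cells transiently transfected with GAL4-UAS reporter units and chimeric receptor-Gal4 constructs, with 3 nM 6-alpha-fluorotestosterone present. Reporter mRNA was quantified 24 h after dosing by RT-PCR, 6-FAM labelling and capillary electrophoresis; gain of signal versus DMSO.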
# [10] = biological target: zebrafish Thyroid Hormone Receptor alpha (TRa), thraa (gene 30670) (UniProt Q98867); assay: ATG_zfTRa_XSP1: Attagene TRANS-FACTORIAL Multi-Species (XSP1) HepG2 Assay for zebrafish Thyroid Hormone Receptor alpha (TRa) (AID 2283807)
# Chain of zebrafish Thyroid Hormone Receptor alpha (TRa), thraa (gene 30670) (Q98867 whole entry, looked up, the tested form may be a part): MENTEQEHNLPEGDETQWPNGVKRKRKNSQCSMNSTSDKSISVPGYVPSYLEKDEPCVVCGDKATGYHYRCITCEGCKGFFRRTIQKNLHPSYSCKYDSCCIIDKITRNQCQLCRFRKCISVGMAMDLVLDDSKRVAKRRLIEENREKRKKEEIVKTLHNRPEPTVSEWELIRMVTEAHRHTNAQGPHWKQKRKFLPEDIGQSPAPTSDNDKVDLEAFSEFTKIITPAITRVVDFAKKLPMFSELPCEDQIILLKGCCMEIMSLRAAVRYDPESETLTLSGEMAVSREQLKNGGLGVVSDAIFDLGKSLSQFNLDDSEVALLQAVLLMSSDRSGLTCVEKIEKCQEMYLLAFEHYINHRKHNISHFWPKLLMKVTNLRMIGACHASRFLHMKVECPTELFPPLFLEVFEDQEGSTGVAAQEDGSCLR
# In short: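 HepG2 cells transiently transfected with GAL4-UAS reporter units including a zebrafish TRa–Gal4 chimera, dosed 24 h with 3 nM 6-alpha-fluorotestosterone present. Reporter mRNA quantified by RT-PCR and capillary electrophoresis; gain versus DMSO.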
compound,measurement,setting,value
CCCCOC(=O)C(C)Oc1ccc(Oc2ccc(C(F)(F)F)cn2)cc1 (stereo not drawn),outcome,[1],inactive
COC(=O)c1ccc(I)cc1S(=O)(=O)NC(=O)Nc1nc(C)nc(OC)n1,outcome,[1],inactive
CCCN(CCC)c1c([N+](=O)[O-])cc(C(F)(F)F)c(N)c1[N+](=O)[O-],outcome,[1],inactive
CCSC(=O)N(CC(C)C)CC(C)C,outcome,[1],inactive
same,outcome,[2],inactive
O=C(O)C1(C(=O)Nc2ccc(Cl)cc2Cl)CC1,outcome,[1],inactive
same,AC50,[2],65.1 µM (active)
CCCCOC(=O)[C@@H](C)Oc1ccc(Oc2ccc(C(F)(F)F)cn2)cc1,AC50,[1],73.8 µM (active)
CCCCOCCOCCOCc1cc2c(cc1CCC)OCO2,AC50,[2],76.3 µM (active)
CC1(C)C(C=C(Cl)Cl)C1C(=O)OCc1cccc(Oc2ccccc2)c1 (stereo not drawn),outcome,[3],inactive
same,AC50,[2],33 µM (active)
same,outcome,[4],inactive
same,outcome,[5],inactive
same,outcome,[6],inactive
same,AC50,[7],1.73 µM (active)
same,outcome,[8],inactive
same,outcome,[9],inactive
same,outcome,[10],inactive
